Data on 4 compounds can be found in PubChem BioAssay (EPA / NIEHS).

Assay [1] in a line: ATG_GLI_CIS: Attagene CIS-FACTORIAL HepG2 Assay for human Zinc Finger Protein GLI1 (AID 2282945). Conditions: HepG2, Attagene cis-factorial reporter mRNA, GLI element; actives raise or lower the signal. In outline: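 HepG2 cells transiently transfected with cis-promoter multiplexed reporter units report endogenous transcription factor activity. After 24 h chemical exposure, reporter mRNA was quantified by RT-PCR, 6-FAM labelling, HpaI digestion and capillary electrophoresis, with bidirectional fitting against DMSO.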

Assay [2] addresses Bile acid receptor (Homo sapiens) (UniProt Q96RI1). Kind of assay: ATG_IR1_CIS: Attagene CIS-FACTORIAL HepG2 Assay for human Nuclear Receptor Subfamily 1 Group H Member 4 (NR1H4), IR1 submotif (AID 2282946). Conditions: IR1 reporter transcription, actives raise or lower the signal. In outline:
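Transient MRTU transfection, HepG2; 24 h dosing; RNA → RT-PCR → 6-FAM primer extension → HpaI digest → capillary electrophoresis fluorescence. Gain/loss of signal fitted relative to DMSO.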

A short description of assay [3]: ATG_GRE_CIS: Attagene CIS-FACTORIAL HepG2 Assay for human Glucocorticoid Response Elements (GRE) (AID 2282947). Conditions: HepG2 GRE cis-reporter, Attagene multiplex mRNA; actives raise or lower the signal. A digest of the protocol:
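HepG2 cells transiently transfected with multiple cis-promoter reporter units measure endogenous TF activity; 24 h compound exposure. Reporter mRNA quantified by RT-PCR, FAM labelling, HpaI digestion and capillary electrophoresis; bidirectional fit vs DMSO baseline.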

Assay [4] in a line: ATG_ISRE_CIS: Attagene CIS-FACTORIAL HepG2 Assay for human Interferon Regulatory Factor 1 (IRF1) binding to an Interferon-Stimulated Response Element (ISRE) (AID 2282948). Conditions: HepG2 ISRE cis-reporter (Attagene), mRNA transcription readout; actives raise or lower the signal. In outline:
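Transiently transfected HepG2 cells carrying cis-element reporter units, dosed 24 hours. Reporter mRNA quantified by RT-PCR, fluorescent primer extension, HpaI digestion and capillary electrophoresis. Bidirectional fitting relative to DMSO.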

Assay [5] is described as follows: ATG_M_32_CIS: Attagene CIS-FACTORIAL HepG2 Assay for M32 Transcription Factor (Internal Marker) (AID 2282949).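 Note: background control marker of the multiplexed CIS panel rather than a real target.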 Conditions: HepG2 Attagene cis-factorial M32 reporter, mRNA; actives raise or lower the signal. In outline: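 Internal background marker read-out: RT-PCR/capillary electrophoresis fluorescence of reporter transcripts from transiently transfected HepG2 cells after 24 h chemical exposure. Activity fitted bidirectionally relative to DMSO negative control.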

Assay [6] in a line: ATG_M_06_CIS: Attagene CIS-FACTORIAL HepG2 Assay for M06 Transcription Factor (Internal Marker) (AID 2282950). Conditions: HepG2 Attagene CIS-FACTORIAL M06 internal marker reporter; actives raise or lower the signal. In outline: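 Fluorescence-labelled RT-PCR products from cis-promoter reporter units, cut with HpaI and resolved by capillary electrophoresis, give the signal. Cells are human HepG2, dosed for 24 h. Serves as background control, fitted relative to DMSO.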

Assay [7] deals with Hypoxia-inducible factor 1-alpha (Homo sapiens) (UniProt Q16665). Description: ATG_HIF1a_CIS: Attagene CIS-FACTORIAL HepG2 Assay for human Hypoxia Inducible Factor 1 (HIF1A) (AID 2282951). Conditions: HepG2 Attagene cis-factorial HIF1a reporter transcription; actives raise or lower the signal. A digest of the protocol: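 Transient MRTU transfection of human HepG2 liver cells, 24 h compound treatment, then total RNA isolation, oligo(dT) reverse transcription, PCR amplification, fluorescent labelling and capillary electrophoresis of reporter fragments. Gain or loss relative to DMSO.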
Chain of Hypoxia-inducible factor 1-alpha (Homo sapiens) (Q16665 whole entry, looked up, the tested form may be a part): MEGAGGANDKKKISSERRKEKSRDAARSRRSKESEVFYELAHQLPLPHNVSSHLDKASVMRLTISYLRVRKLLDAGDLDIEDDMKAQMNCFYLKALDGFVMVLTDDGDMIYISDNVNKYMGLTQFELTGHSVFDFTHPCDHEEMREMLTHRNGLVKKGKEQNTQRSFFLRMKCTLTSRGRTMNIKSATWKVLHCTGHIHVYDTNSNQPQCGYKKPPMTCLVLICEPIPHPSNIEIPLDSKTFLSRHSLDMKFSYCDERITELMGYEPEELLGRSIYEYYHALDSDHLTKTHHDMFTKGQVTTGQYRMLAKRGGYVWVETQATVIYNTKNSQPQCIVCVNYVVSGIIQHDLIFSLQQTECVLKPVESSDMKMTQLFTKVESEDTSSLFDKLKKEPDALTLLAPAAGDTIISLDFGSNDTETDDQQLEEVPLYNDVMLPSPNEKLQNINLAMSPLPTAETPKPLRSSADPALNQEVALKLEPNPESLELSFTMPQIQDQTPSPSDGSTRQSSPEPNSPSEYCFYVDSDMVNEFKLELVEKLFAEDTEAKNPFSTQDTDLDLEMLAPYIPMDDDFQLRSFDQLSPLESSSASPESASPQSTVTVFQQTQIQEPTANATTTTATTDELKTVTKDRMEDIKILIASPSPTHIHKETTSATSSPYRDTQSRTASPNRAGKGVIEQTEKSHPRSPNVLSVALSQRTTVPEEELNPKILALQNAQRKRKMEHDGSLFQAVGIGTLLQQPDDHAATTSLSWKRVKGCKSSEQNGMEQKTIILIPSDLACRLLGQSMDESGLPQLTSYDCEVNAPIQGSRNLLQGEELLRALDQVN

Assay [8] concerns the target Hepatocyte nuclear factor 6 (Homo sapiens) (UniProt Q9UBC0). Description: ATG_HNF6_CIS: Attagene CIS-FACTORIAL HepG2 Assay for human Hepatocyte Nuclear Factor 6 (HNF6) (AID 2282952). Conditions: HepG2 Attagene cis-factorial HNF6 reporter transcription; actives raise or lower the signal. A digest of the protocol:
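HepG2 cells transiently transfected with cis-element-driven multiplexed reporter units measuring endogenous transcription factor activity. After 24 h exposure, reporter mRNA quantified by RT-PCR, FAM-labelled fragments and capillary electrophoresis; bidirectional fitting versus DMSO.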

Assay [9] can be described thus: ATG_MRE_CIS: Attagene CIS-FACTORIAL HepG2 Assay for human Metal Responsive Element (MRE) (AID 2282954). Conditions: HepG2 MRE cis-reporter transcription, Attagene multiplex; actives raise or lower the signal. In outline: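 HepG2 cells transiently transfected with multiple cis-element reporter units measure endogenous MTF1-driven transcription. After 24 h compound exposure, reporter mRNA is quantified by RT-PCR with 6-FAM labelling, HpaI digestion and capillary electrophoresis; bidirectional fits versus DMSO.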

Assay [10] is described as follows: ATG_PBREM_CIS: Attagene CIS-FACTORIAL HepG2 Assay for human Phenobarbital-responsive Enhancer Module (PBREM) (AID 2282955). Conditions: HepG2 PBREM cis-reporter, Attagene multiplexed transcription; actives raise or lower the signal. A digest of the protocol: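 Endogenous transcription factors in human liver HepG2 cells drive a PBREM cis-element reporter, whose transcript level after 24 h treatment is quantified by RT-PCR with capillary electrophoresis; activity fitted in both directions against DMSO.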

For assay [11], the target named is Paired box protein Pax-6 (Homo sapiens) (UniProt P26367). Description: ATG_Pax6_CIS: Attagene CIS-FACTORIAL HepG2 Assay for human Paired Box 6 (PAX6) (AID 2282956). Conditions: HepG2 CIS-FACTORIAL PAX6 reporter transcription, RNA readout; actives raise or lower the signal. A digest of the protocol:
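HepG2 cells transiently transfected with cis-promoter-driven multiplexed reporter units sensing endogenous transcription factor activity; 24 h chemical exposure. Reporter mRNA quantified by RT-PCR, 6-FAM labelling, HpaI digestion and capillary electrophoresis; bidirectional fit versus DMSO baseline.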

Assay [12] is described as follows: ATG_PXRE_CIS: Attagene CIS-FACTORIAL HepG2 Assay for human Pregnane X Receptor Element (PXRE) (AID 2282957). Conditions: HepG2 Attagene CIS-FACTORIAL PXRE reporter, mRNA; actives raise or lower the signal. In outline: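 HepG2 cells transiently transfected with cis-element-driven multiplexed reporter units; after 24 h chemical exposure, reporter mRNA measured by RT-PCR, 6-FAM labelling, HpaI digestion and capillary electrophoresis. Bidirectional fitting relative to DMSO.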

Assay [13] can be described thus: ATG_PPRE_CIS: Attagene CIS-FACTORIAL HepG2 Assay for human Peroxisome Proliferator-activated Response Element (PPRE) (AID 2282958). Conditions: HepG2 PPRE cis-element reporter, Attagene transcription factor profiling; actives raise or lower the signal. A digest of the protocol: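 HepG2, transient MRTU transfection (cis promoter elements, endogenous TFs). 24 h dosing. RNA → oligo(dT) RT → PCR → 6-FAM primer extension → HpaI digest → CE. Bidirectional fit vs DMSO.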

A short description of assay [14]: ATG_RORE_CIS: Attagene CIS-FACTORIAL HepG2 Assay for human RAR-related Orphan Receptor Element (RORE) (AID 2282959). Conditions: HepG2 Attagene cis-factorial RORE reporter, mRNA; actives raise or lower the signal. In outline:
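Transient MRTU transfection of human HepG2 liver cells (FuGene 6); 24 h compound exposure; TriZol RNA, oligo(dT) RT, PCR, FAM labeling, HpaI cut, CE fragment analysis. DMSO = negative control/baseline.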

The nature of assay [15]: ATG_Sox_CIS: Attagene CIS-FACTORIAL HepG2 Assay for human SRY-box transcription factor (SOX) (AID 2282960). Conditions: HepG2 Attagene cis-factorial SOX reporter, mRNA; actives raise or lower the signal. In outline:
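Endogenous factor activity in human liver HepG2 cells carrying transfected cis-regulated reporter units. RNA taken 24 h post-dose, reverse-transcribed, PCR-amplified and sized by capillary electrophoresis. Gain or loss of signal fitted relative to DMSO.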

The target in assay [16] is Transcription factor Sp1 (Homo sapiens) (UniProt P08047). Description: ATG_Sp1_CIS: Attagene CIS-FACTORIAL HepG2 Assay for human Specificity Protein 1 (Sp1) (AID 2282961). Conditions: HepG2 Sp1 cis-reporter transcription, actives raise or lower the signal. In outline:
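Transient MRTU-transfected HepG2, 24 h compound exposure. Total RNA → oligo(dT) RT → PCR of reporter → 6-FAM primer extension → HpaI digest → CE. Endpoint fitted both directions vs DMSO.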

Assay [17] can be described thus: ATG_SREBP_CIS: Attagene CIS-FACTORIAL HepG2 Assay for human Sterol Regulatory Element Binding (SREBP) (AID 2282962). Conditions: HepG2 Attagene cis-factorial SREBP reporter, mRNA; actives raise or lower the signal. In outline: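 HepG2 cells transiently transfected with multiplexed cis-promoter reporter units sensing endogenous transcription factors; reporter mRNA measured 24 h after dosing by RT-PCR, 6-FAM labeling, HpaI digestion and capillary electrophoresis. Bidirectional fit versus DMSO.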

Assay [18] has as its target Signal transducer and activator of transcription 3 (Homo sapiens) (UniProt P40763). Kind of assay: ATG_STAT3_CIS: Attagene CIS-FACTORIAL HepG2 Assay for human Signal Transducer and Activator of Transcription 3 (STAT3) (AID 2282963). Conditions: HepG2, Attagene cis-factorial STAT3 reporter transcription; actives raise or lower the signal. A digest of the protocol: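 HepG2 cells transiently transfected with cis-element-driven multiple reporter transcription units; after 24 h chemical exposure, reporter mRNA measured by RT-PCR, 6-FAM primer-extension labelling, HpaI digestion and capillary electrophoresis. Bidirectional fitting versus DMSO baseline.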

Assay [19] in a line: ATG_TA_CIS: Attagene CIS-FACTORIAL HepG2 Assay for human TA Basal Promoter (AID 2282964). Conditions: HepG2 Attagene CIS-factorial TA basal promoter reporter; actives raise or lower the signal. A digest of the protocol:
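Multiplexed mRNA reporter assay, HepG2, 24 h. Reporter cDNA amplified, 6-FAM primer-extended, HpaI-cut, CE-sized; DMSO = negative control and baseline.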

Assay [20] deals with Heat shock factor protein 1 (Homo sapiens) (UniProt Q00613). Description: ATG_HSE_CIS: Attagene CIS-FACTORIAL HepG2 Assay for human Heat Shock Transcription Factor 1 (HSE) (AID 2282953). Conditions: HepG2 HSE cis-reporter, Attagene RNA transcription; actives raise or lower the signal. A digest of the protocol: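 After a 24 h incubation with test chemical, transfected HepG2 cells were harvested for RNA; reporter transcripts were measured by RT-PCR and capillary electrophoresis. Values reflect gain or loss of signal relative to DMSO.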
Chain of Heat shock factor protein 1 (Homo sapiens) (Q00613 whole entry, looked up): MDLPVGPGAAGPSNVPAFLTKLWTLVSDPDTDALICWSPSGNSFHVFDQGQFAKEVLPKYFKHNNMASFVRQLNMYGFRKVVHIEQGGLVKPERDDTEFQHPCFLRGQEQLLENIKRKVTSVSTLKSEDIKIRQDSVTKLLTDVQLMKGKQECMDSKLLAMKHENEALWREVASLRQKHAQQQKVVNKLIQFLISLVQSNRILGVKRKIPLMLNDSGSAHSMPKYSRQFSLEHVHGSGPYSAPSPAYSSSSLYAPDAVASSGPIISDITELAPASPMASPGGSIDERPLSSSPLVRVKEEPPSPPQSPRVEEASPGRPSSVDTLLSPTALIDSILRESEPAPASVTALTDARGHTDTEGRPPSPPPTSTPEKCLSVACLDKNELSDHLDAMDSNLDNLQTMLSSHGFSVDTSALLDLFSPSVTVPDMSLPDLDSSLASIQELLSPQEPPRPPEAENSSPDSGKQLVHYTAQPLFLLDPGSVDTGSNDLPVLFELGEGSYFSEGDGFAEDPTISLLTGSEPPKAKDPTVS

Molecules are shown by their SMILES. Active and inactive are the calls of the source. Rule for the calls: active = hit-call score of the fitted dose curve at least 0.9, where 1 is the maximum; inactive = score below 0.9.

Chain of Transcription factor Sp1 (Homo sapiens) (P08047 whole entry, looked up): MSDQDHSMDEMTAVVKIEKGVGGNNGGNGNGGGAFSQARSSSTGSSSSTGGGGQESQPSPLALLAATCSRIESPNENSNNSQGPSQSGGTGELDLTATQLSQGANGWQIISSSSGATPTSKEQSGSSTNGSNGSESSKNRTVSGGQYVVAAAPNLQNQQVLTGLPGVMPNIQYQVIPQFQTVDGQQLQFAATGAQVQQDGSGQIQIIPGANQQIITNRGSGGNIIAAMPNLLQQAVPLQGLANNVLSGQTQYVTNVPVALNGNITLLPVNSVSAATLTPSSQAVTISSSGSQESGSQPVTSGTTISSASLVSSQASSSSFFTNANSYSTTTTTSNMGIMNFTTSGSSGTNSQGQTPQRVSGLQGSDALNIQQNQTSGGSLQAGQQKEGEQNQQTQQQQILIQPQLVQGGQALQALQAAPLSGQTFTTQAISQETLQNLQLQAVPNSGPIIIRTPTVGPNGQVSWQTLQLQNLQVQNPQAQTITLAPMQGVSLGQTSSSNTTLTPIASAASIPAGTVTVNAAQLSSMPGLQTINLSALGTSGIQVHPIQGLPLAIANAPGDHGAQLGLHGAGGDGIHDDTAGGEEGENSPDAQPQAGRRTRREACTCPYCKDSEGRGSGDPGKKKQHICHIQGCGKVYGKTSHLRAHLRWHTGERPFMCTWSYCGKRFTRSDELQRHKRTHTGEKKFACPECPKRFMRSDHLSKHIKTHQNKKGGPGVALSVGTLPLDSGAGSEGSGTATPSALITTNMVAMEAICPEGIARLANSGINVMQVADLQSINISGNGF
Chain of Paired box protein Pax-6 (Homo sapiens) (P26367 whole entry, looked up): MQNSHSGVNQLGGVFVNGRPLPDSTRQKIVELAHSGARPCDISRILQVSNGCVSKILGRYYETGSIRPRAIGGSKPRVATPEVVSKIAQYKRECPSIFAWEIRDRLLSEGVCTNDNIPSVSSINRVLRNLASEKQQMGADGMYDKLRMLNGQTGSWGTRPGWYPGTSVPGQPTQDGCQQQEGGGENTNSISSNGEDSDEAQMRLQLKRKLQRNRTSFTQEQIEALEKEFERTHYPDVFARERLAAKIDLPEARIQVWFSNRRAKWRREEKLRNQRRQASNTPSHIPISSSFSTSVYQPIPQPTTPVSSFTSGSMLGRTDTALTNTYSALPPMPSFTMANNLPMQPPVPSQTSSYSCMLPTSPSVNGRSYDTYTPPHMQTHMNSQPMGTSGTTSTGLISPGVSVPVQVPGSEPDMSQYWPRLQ
Chain of Bile acid receptor (Homo sapiens) (Q96RI1 whole entry, looked up): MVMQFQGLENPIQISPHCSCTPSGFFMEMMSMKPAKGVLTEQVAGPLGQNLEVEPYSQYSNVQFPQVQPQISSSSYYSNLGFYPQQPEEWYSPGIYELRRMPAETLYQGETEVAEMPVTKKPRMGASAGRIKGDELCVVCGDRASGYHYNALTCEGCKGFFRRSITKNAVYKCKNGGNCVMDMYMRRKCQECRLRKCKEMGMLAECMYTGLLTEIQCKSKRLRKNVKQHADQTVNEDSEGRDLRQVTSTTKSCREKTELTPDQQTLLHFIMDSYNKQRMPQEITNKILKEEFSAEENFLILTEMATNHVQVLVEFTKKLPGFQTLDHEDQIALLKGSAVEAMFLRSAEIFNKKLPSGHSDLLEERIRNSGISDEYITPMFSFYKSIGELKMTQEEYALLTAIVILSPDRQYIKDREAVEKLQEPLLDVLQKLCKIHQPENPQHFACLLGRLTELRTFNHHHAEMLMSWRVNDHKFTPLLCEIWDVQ
Chain of Hepatocyte nuclear factor 6 (Homo sapiens) (Q9UBC0 whole entry, looked up, the tested form may be a part): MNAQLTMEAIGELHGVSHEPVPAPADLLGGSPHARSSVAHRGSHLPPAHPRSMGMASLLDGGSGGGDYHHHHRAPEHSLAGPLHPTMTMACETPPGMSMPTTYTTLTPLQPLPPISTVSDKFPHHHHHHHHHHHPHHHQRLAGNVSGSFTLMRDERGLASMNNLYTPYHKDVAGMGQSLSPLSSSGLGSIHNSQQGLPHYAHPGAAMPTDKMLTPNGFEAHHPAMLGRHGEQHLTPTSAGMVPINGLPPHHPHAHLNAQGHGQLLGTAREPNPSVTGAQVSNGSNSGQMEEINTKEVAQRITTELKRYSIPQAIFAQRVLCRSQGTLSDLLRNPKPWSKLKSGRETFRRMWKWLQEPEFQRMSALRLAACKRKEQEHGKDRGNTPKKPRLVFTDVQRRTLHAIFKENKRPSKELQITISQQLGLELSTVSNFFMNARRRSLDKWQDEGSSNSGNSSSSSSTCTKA
Chain of Signal transducer and activator of transcription 3 (Homo sapiens) (P40763 whole entry, looked up): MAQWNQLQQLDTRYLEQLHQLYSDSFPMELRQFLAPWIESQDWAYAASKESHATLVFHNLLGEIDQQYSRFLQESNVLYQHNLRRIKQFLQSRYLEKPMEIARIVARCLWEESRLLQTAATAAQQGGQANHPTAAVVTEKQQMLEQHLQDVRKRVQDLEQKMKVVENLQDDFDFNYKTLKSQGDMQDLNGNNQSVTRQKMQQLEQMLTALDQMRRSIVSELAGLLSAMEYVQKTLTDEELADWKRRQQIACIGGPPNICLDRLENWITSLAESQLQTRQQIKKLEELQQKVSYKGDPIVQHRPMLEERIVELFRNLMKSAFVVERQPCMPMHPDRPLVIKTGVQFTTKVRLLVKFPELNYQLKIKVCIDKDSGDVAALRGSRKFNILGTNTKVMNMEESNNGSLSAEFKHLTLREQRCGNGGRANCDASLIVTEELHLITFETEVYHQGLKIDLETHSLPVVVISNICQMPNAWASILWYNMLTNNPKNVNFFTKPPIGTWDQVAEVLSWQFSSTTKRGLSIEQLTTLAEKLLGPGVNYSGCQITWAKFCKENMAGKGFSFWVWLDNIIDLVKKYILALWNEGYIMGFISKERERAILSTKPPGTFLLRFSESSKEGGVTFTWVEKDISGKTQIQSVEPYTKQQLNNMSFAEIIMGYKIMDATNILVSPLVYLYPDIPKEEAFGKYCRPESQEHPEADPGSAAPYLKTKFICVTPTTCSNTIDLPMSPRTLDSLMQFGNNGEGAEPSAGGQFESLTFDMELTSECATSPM

In the case of `CCCCC(C=O)CC` (centres undefined), the compound was called inactive in [1], in [2], in [3], in assay [4], in [5] and in [6]. Also, the outcome in [7], in [8], in assay [9], in assay [10], in [11] and in assay [12] was inactive. In addition, the call in assay [13], in assay [14], in assay [15], in assay [16], in assay [17] and in assay [18] was inactive. For the same compound, in assay [19], the compound was called inactive.
As for `CC(C)(CO)COC(=O)C(C)(C)CO`, the result in assay [1], in assay [2], in [3], in [4], in [5] and in assay [6] was inactive. Besides, the compound was classed as inactive in assay [7], in [8], in assay [10], in assay [11], in [13] and in assay [15]. In addition, the call in [16], in [17], in assay [18] and in [19] was inactive.
On to `CCOC(=O)C1=NOC(c2ccccc2)(c2ccccc2)C1`, for which the outcome in assay [1], in assay [2], in assay [3], in assay [4], in assay [5] and in [6] was inactive. Besides, the compound was called inactive in [8], in assay [9], in [11], in assay [14], in assay [16] and in assay [18]. Besides, the compound was called inactive in assay [19]. In addition, the AC50 in assay [7] was 160 µM (active); in [20] it was 143 µM (active); in [12], 18.3 µM (active).
As for `Nc1ccc(C(=O)O)cc1`, the compound was classed as inactive in [1], in assay [2], in assay [3], in assay [4], in assay [5] and in [6]. In addition, the call in [8], in assay [20], in assay [9], in assay [10], in [11] and in assay [12] was inactive. The result in [14], in [15], in assay [16], in [17], in assay [18] and in assay [19] was inactive.

For orientation: AC50 means the concentration giving half of the maximal activity seen.
